This is part of a sample that, as a whole, favours compounds with a hit. Of some 83,000 tested, about 20% had one in any assay.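 Plates (96-well) were seeded with cells, treated with compound at one concentration, and incubated for 48 hours before percent growth was determined.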 The source made the active and inactive calls.
These molecules were tested on HOP-62 NSCLC (assay: NCI-60 one-dose screen, 48 h (100 = growth as untreated, 0 = no growth, -100 = all killed)). Details: 10 µM unless noted.
Experimental: Growth inhibition of the HOP-62 human Non-Small Cell Lung tumor cell line is measured as a screen for anti-cancer activity. Cells are grown in 96 well plates and exposed to the test compound for 48 hours. Compounds are tested at a single concentration, which is 10^-5 M for most compounds. The reported endpoint is percent growth (GI% or GIPRCNT), where numbers from 0 - 100% represent growth inhibition, and numbers from -100% - 0 represent cell death. For example, a value of 40 represents 60% growth inhibition. A value of 0 means no net growth occurred over the course of the experiment. A value of -40 indicates 40% of cells at the beginning of the experiment died by the end of the experiment. A value of -100 means all cells are dead at the end of the experiment.
NCI-60 Human Tumor Cell Lines Screen was performed using the standard one-dose NCI protocol, which is described in more detail at https://dtp.cancer.gov/discovery_development/nci-60/default.htm.
Compounds with GIPRCNT values below 10 were considered active. Activity score was based on GIPRCNT using the following formula: […]
Score is 0 for GIPRCNT values of 100 or above, 50 for GIPRCNT values of 0, and 100 for GIPRCNT values of -100.
For `C=C1CCC2C3(C)COC(c4ccccc4)OC3CCC2(C)C1C/C=C1/C(=O)OCC1OC(C)=O` (stereo not given), the growth was 96.1% (inactive).
For `Nc1nc(Nc2ccccc2SSc2ccccc2Nc2nc(N)nc(-c3ccc(I)cc3)n2)nc(-c2ccc(I)cc2)n1`, the growth was 26.1% (inactive).
In the case of `Cc1ccc(-c2csc(N)n2)cc1`, the growth is reported as 110% (inactive).
In the case of `COP(=O)(OC)C(c1ccc(O)cc1)(c1ccc(O)cc1)c1ccc(O)cc1`, the growth is reported as 83.3% (inactive).
In the case of `NC(=N\N=C/Cc1ccccc1)/C(N)=N\N=C\Cc1ccccc1`, the growth is reported as 113% (inactive).
`CCOC(=O)/C(=C/CC/C(C)=C/CC/C(C)=C/CCc1ccoc1)CC(=O)N1CCCCC1` was tested, and the growth was 86% (inactive).
`O=C(O)C1C(c2ccccc2)c2ccccc2C(O)C1CO` (stereo not given) was tested, and the growth was 107% (inactive).
`CCOC(=O)CNC(=O)C1(NC(=O)CNC(=O)OCc2ccccc2)CCCC1` was tested, and the growth was 112% (inactive).
For `COC(=O)c1cc2c(/C=C3/NC(=S)NC3=O)coc2n1C`, the growth was 89.3% (inactive).
With `CC(=O)Nc1c(Cl)cc2c(c1Cl)Cc1cc([N+](=O)[O-])ccc1-2` the growth was 69.6% (inactive).
For `COC(=O)Nc1ccc2ccc3c(NC(=O)OC)ccc4ccc1c2c43` (tested in a mixture with another compound), the growth was 48.5% (inactive).
For `Cc1cc2c(cc1C)[n+](Cc1ccc3ccccc3c1)cn2Cc1ccc2ccccc2c1`, the growth was -73% (active).
`NS(=O)(=O)c1ccc(-n2ncc3c(SCc4ccccc4)ncnc32)cc1` was tested, and the growth was 66.9% (inactive).
For `CC(=O)Nc1cc2c3c(cccc3c1)-c1ccccc1-2`, the growth was 103% (inactive).
For `C/C(=C\CCc1ccoc1)CC/C=C(\C)CCCC1COC(=O)C1` (stereo not given), the growth was 96.9% (inactive).
With `O=C1/C(=C\c2coc3ccccc3c2=O)c2ccccc2N1c1c(Cl)cccc1Cl` the growth was 68.2% (inactive).
With `COc1cc(C2CC(c3ccc(C)cc3)=NN2C=O)ccc1OCCN(C)C` (stereo not given) the growth was 87.9% (inactive).
With `Cc1nn(-c2ccccc2)c2nc(N)c(C3=NCCO3)nc12` the growth was 81.2% (inactive).
For `CCCCNCCCN(CCCC)CCCNCCCC`, the growth was 94.9% (inactive).
For `CC1C(=O)NC2=Nc3ccccc3C(=O)NN21` (stereo not given), the growth was 87.8% (inactive).
`CCN1CCN(c2nc(NNC(=O)Cc3ccccc3)nc(N3CCN(C(c4ccccc4)c4ccccc4)CC3)n2)CC1` was tested, and the growth was 74.5% (inactive).
In the case of `CC[N+](CCCCCCCCCC[N+](CC)(c1ccccn1)c1ccccn1)(c1ccccn1)c1ccccn1`, the growth is reported as 10.7% (inactive).
`O=C(COc1cccc(/C=C2\Oc3ccc4ccccc4c3C2=O)c1)c1ccc([N+](=O)[O-])cc1` was tested, and the growth was 87.6% (inactive).
For `CC1=C([Se]CC(OC(=O)[C@@H](CSSC(C)(C)C)NC(=O)C(C)(C)C)C(=O)NCCCCCC(=O)OCc2ccccc2)C(=O)c2ccccc2C1=O` (stereo not given in full), the growth was -95% (active).
In the case of `COP(=O)(OC)C(c1ccccc1)(c1ccccc1)c1ccccc1`, the growth is reported as 93.8% (inactive).
With `Cc1ccc2nc(-c3ccc(N(C)C)c(Br)c3)cn2c1` the growth was 93.4% (inactive).
For `Cc1ccc(-c2c3c(N)c4c(nc3nc3c2c(C)nn3-c2ccccc2)CCC4)cc1`, the growth was 95.7% (inactive).
With `CCCCCN(CCCCC)CCCNc1c2c(nc3ccc(Cl)cc13)CCCC2` the growth was 44.3% (inactive).
With `COc1cc(OC)c2c(c1Cl)O[C@]1(C2=O)C(OCc2ccccc2)=CC(=O)C[C@H]1C` the growth was 5.17% (active).
In the case of `CCC(C)C1NC(=O)C(CCNCS(=O)(=O)O)NC(=O)C(NC(=O)C(CCNCS(=O)(=O)O)NC(=O)C(NC(=O)C(CCNCS(=O)(=O)O)NC(=O)CCCCC(C)C)C(C)O)CCNC(=O)C(C(C)O)NC(=O)C(CCNCS(=O)(=O)O)NC(=O)C(CCNCS(=O)(=O)O)NC(=O)C(C(C)CC)NC1=O` (stereo not given), the growth is reported as 46.8% (inactive).
`CCN(CC)c1ccc(C(=C2C=CC(=[N+](CC)Cc3cccc(S(=O)(=O)O)c3)C=C2)c2ccc(N(CC)Cc3cccc(S(=O)(=O)O)c3)cc2)cc1` was tested, and the growth was 1.01% (active).
For `O=C(Nc1nn2c(-c3cc(C(F)(F)F)cc(C(F)(F)F)c3)nnc2s1)C1CCCC1`, the growth was 8.91% (active).
`O=C(N/N=C/c1cccc(O)c1O)c1ccccc1` was tested, and the growth was 25.9% (inactive).
With `c1ccc2c(-c3nc4ccccc4[nH]3)cccc2c1` the growth was 43% (inactive).
`C/C(=C\CCc1ccsc1)CC/C=C(\C)CCCN1CCSCC1` was tested, and the growth was 99% (inactive).
With `COc1ccc(C(=O)/C=C/c2ccc(C)cc2)cc1OC` the growth was 79% (inactive).
`Oc1c(Cl)cc(Cl)c(Cl)c1Cc1c(O)c(Cl)cc(Cl)c1Cl` was tested, and the growth was 21.5% (inactive).
In the case of `CCSc1nc(-c2ccco2)n2nc(-c3ccco3)cc2n1`, the growth is reported as 100% (inactive).
In the case of `O=C(Nc1ccccc1)P(=O)(O)c1ccccc1`, the growth is reported as 94.3% (inactive).
`OCCN1CCN(CCCN2c3ccccc3Sc3ccc(C(F)(F)F)cc32)CC1` was tested, and the growth was 45.9% (inactive).
